From PubChem BioAssay (NCATS)
Records with an inconclusive call do not appear. Activity calls are given as the source filed them. The call rests on the fitted dose curve; in most records, active means well fitted curve in the direction sought with a large enough effect; inconclusive means small, poorly fitted or top-dose-only effect, or another doubt; inactive means no such curve, though single readings can be large; an effect the other way counts as inactive or inconclusive.

How the values were obtained:
CRL-7250 = normal cell line; test: Cytotoxic Profiling of Annotated Libraries Using Quantitative High-Throughput Screening (AID 1296008); settings: Five cell lines viability, CellTiter-Glo ATP luminescence, 48-72 h; max response: stronger effect = lower value; further: nearly all actives have a fitted effect of over 60% in size; further: potency means the concentration at half of the fitted maximal effect; on max response: on the % scale 0 is the no-effect control and ±100 the full control effect
Summary of the method: (§1)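 Cytotoxicity was measured as CellTiter-Glo ATP luminescence, read after 10 min at room temperature. Compound treatment of the cells lasted 48 or 72 hr at 37 degrees Celsius in a qHTS format.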

HEK293 = test: as above; settings: Five cell lines viability, CellTiter-Glo ATP luminescence, 48-72 h; max response: stronger effect = lower value
Summary of the method: as §1

HaCat [1] = test: as above; settings: Five cell lines viability, CellTiter-Glo ATP luminescence, 48-72 h; max response: stronger effect = lower value
Summary of the method: as §1

KB-3-1 = test: as above; settings: Five cell lines viability, CellTiter-Glo ATP luminescence, 48-72 h; max response: stronger effect = lower value
Summary of the method: as §1

NIH3T3 = test: as above; settings: Five cell lines viability, CellTiter-Glo ATP luminescence, 48-72 h; max response: stronger effect = lower value
Summary of the method: as §1

HACAT [2] = test: qHTS assay to identify novel small-molecules to repurpose for Merkel cell carcinoma treatment (AID 1296009); settings: MCC and control cell lines, CellTiter-Glo viability, 72 h; at 44.8 µM (top of the series) unless noted; further: nearly all actives have a fitted effect of over 60% in size
Summary of the method: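 Cell viability measured by CellTiter-Glo following 72 hr compound treatment at 37 degree celsius, with NPC and MIPE libraries tested in 8- and 11-point concentration series.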

C33A = test: Primary qHTS to identify gynecologic anti-cancer compounds using libraries of approved drugs and bioactive compounds (AID 1345084); settings: Gynecologic cancer cell panel viability, ATPlite luminescence, 48 h; series mostly up to 57.5 µM; further: on the % scale 0 is the no-effect control and ±100 the full control effect; nearly all actives have a fitted effect of over 55% in size
Summary of the method: (§2)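 ATP-based viability (ATPlite), 1,000 cells/well, 16 h pre-incubation, 48 h compound at 37 C, 5% CO2, 15 min RT before read.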

CAOV3 = test: as above; settings: Gynecologic cancer cell panel viability, ATPlite luminescence, 48 h; series mostly up to 57.5 µM
Summary of the method: as §2

CASKI = test: as above; settings: Gynecologic cancer cell panel viability, ATPlite luminescence, 48 h; series mostly up to 57.5 µM
Summary of the method: as §2

Es-2 = test: as above; settings: Gynecologic cancer cell panel viability, ATPlite luminescence, 48 h; series mostly up to 57.5 µM
Summary of the method: as §2

HeLa = test: as above; settings: Gynecologic cancer cell panel viability, ATPlite luminescence, 48 h; series mostly up to 57.5 µM
Summary of the method: as §2

Hek293T = test: as above; settings: Gynecologic cancer cell panel viability, ATPlite luminescence, 48 h, control line for the selectivity index; series mostly up to 57.5 µM
Summary of the method: as §2

JEG-3 = test: as above; settings: Gynecologic cancer cell panel viability, ATPlite luminescence, 48 h; series mostly up to 57.5 µM
Summary of the method: as §2

OV90 = test: as above; settings: Gynecologic cancer cell panel viability, ATPlite luminescence, 48 h; series mostly up to 57.5 µM
Summary of the method: as §2

PA-1 = test: as above; settings: Gynecologic cancer cell panel viability, ATPlite luminescence, 48 h; series mostly up to 57.5 µM
Summary of the method: as §2

CC1=C2C[C@H]3OC(=O)[C@H](O)[C@@]4(O)[C@@H](C)[C@@H](O)[C@H](O)C([C@@]2(C)[C@H](O)[C@@H](O)C1)[C@@]34C (stereo not given in full)
inactive: max response (CRL-7250) -2.09% | max response (HEK293) -1.6% | outcome (HaCat [1]) | max response (KB-3-1) 9.81% | max response (NIH3T3) 2.2% | outcome (HACAT [2]) | Potency (C33A) | Potency (CAOV3) | outcome (CASKI) | Potency (Es-2) | Potency (HeLa) | Potency (Hek293T) | Potency (JEG-3) | Potency (OV90) | Potency (PA-1)

C=CCC/C=C/C#CCCCCCCCC[C@H]1C(=O)O[C@H](C)[C@@H]1O
inactive: max response (CRL-7250) 0.985% | max response (HEK293) -11.8% | outcome (HaCat [1]) | max response (KB-3-1) -1.24% | max response (NIH3T3) 0.0642% | outcome (HACAT [2]) | Potency (C33A) | Potency (CAOV3) | outcome (CASKI) | Potency (Es-2) | Potency (HeLa) | Potency (Hek293T) | Potency (JEG-3) | Potency (OV90) | Potency (PA-1)

C=C[C@H]1[C@H](O[C@@H]2O[C@H](CO)[C@@H](O)[C@H](O)[C@H]2O)OC=C(C(=O)OC)[C@H]1CCO
inactive: max response (CRL-7250) -6.38% | max response (HEK293) 2.87% | outcome (HaCat [1]) | max response (KB-3-1) 5.52% | max response (NIH3T3) -6.64% | outcome (HACAT [2]) | Potency (C33A) | Potency (CAOV3) | outcome (CASKI) | Potency (Es-2) | Potency (HeLa) | Potency (Hek293T) | Potency (JEG-3) | Potency (OV90) | Potency (PA-1)

NC(=O)NCCCC(NC(=O)Cc1ccccc1)C(=O)O (stereo not given)
inactive: outcome (CRL-7250) | max response (HEK293) -0.44% | outcome (HaCat [1]) | max response (KB-3-1) 3.03% | max response (NIH3T3) 3.99% | outcome (HACAT [2]) | Potency (C33A) | Potency (CAOV3) | outcome (CASKI) | Potency (Es-2) | Potency (HeLa) | Potency (Hek293T) | Potency (JEG-3) | Potency (OV90) | Potency (PA-1)

COc1cc(O)c2c(c1)C1(OC2=O)C(C)=CC(=O)C1O (stereo not given)
inactive: outcome (CRL-7250) | max response (HEK293) -12.8% | outcome (HaCat [1]) | max response (KB-3-1) 7.65% | max response (NIH3T3) 4.25% | outcome (HACAT [2]) | Potency (C33A) | Potency (CAOV3) | outcome (CASKI) | Potency (Es-2) | Potency (HeLa) | Potency (Hek293T) | Potency (JEG-3) | Potency (OV90) | Potency (PA-1)

COc1ccccc1N1CCN(CCCCNC(=O)c2ccc(-c3cscn3)cc2)CC1
active: Potency (HEK293) 20.6 µM
inactive: max response (CRL-7250) -3.11% | outcome (HaCat [1]) | max response (KB-3-1) -12.5% | max response (NIH3T3) 1.48% | outcome (HACAT [2]) | Potency (C33A) | Potency (CAOV3) | outcome (CASKI) | Potency (Es-2) | Potency (HeLa) | Potency (Hek293T) | Potency (JEG-3) | Potency (OV90) | Potency (PA-1)

CC(=O)OC[C@]12[C@H](OC(C)=O)[C@H](OC(=O)c3ccccc3)[C@@H]3[C@@H](OC(C)=O)[C@]1(OC3(C)C)[C@H](C)C[C@H](OC(=O)c1ccccc1)[C@@H]2OC(=O)c1ccccc1
inactive: outcome (CRL-7250) | max response (HEK293) -0.732% | outcome (HaCat [1]) | max response (KB-3-1) -5.99% | max response (NIH3T3) -7.63% | outcome (HACAT [2]) inactive [at 17.4 µM] | Potency (C33A) | Potency (CAOV3) | outcome (CASKI) | Potency (Es-2) | Potency (HeLa) | Potency (Hek293T) | Potency (JEG-3) | Potency (OV90) | Potency (PA-1)

O=C(OC1C=C(CO)C2C(OC3OC(CO)C(O)C(O)C3O)OC=CC12O)c1ccc(O)cc1 (stereo not given)
inactive: max response (CRL-7250) 4.89% | max response (HEK293) -1.34% | outcome (HaCat [1]) | max response (KB-3-1) 1.12% | max response (NIH3T3) -4.5% | outcome (HACAT [2]) inactive [at 17.4 µM] | Potency (C33A) | Potency (CAOV3) | outcome (CASKI) | Potency (Es-2) | Potency (HeLa) | Potency (Hek293T) | Potency (JEG-3) | Potency (OV90) | Potency (PA-1)

CC(C)=CCC[C@](C)(O[C@@H]1O[C@H](CO[C@@H]2O[C@@H](CO)[C@H](O)[C@H]2O[C@@H]2OC[C@@H](O)[C@H](O)[C@H]2O)[C@@H](O)[C@H](O)[C@H]1O)[C@H]1CC[C@]2(C)[C@@H]1[C@H](O)CC1[C@@]3(C)CC[C@H](O[C@@H]4O[C@H](CO)[C@@H](O)[C@H](O)[C@H]4O[C@@H]4O[C@H](CO)[C@@H](O)[C@H](O)[C@H]4O)C(C)(C)C3CC[C@]12C (stereo not given in full)
inactive: max response (CRL-7250) 4.19% | max response (HEK293) -1.64% | outcome (HaCat [1]) | max response (KB-3-1) 8.39% | max response (NIH3T3) 4.58% | outcome (HACAT [2]) inactive [at 9.27 µM] | activity change, negative = cytotoxicity (C33A) 7.16% [at 6.55 µM] | activity change, negative = cytotoxicity (CAOV3) 9.01% [at 6.55 µM] | activity change, negative = cytotoxicity (CASKI) 10.9% [at 6.55 µM] | activity change, negative = cytotoxicity (Es-2) 4.94% [at 6.55 µM] | activity change, negative = cytotoxicity (HeLa) -1.43% [at 6.55 µM] | activity change, negative = cytotoxicity (Hek293T) 2.28% [at 6.55 µM] | activity change, negative = cytotoxicity (JEG-3) 5.39% [at 6.55 µM] | activity change, negative = cytotoxicity (OV90) -2.38% [at 6.55 µM] | activity change, negative = cytotoxicity (PA-1) 11.1% [at 6.55 µM]

COC(=O)C1=COC(O[C@@H]2O[C@H](CO)[C@@H](O)[C@H](O)[C@H]2O)[C@@H]2[C@@](C)(O)[C@@H](OC(=O)/C=C/c3ccccc3)C[C@]12O (stereo not given in full)
inactive: max response (CRL-7250) 1.9% | max response (HEK293) -1.35% | outcome (HaCat [1]) | outcome (KB-3-1) | max response (NIH3T3) 4.01% | outcome (HACAT [2]) inactive [at 17.4 µM] | Potency (C33A) | Potency (CAOV3) | outcome (CASKI) | Potency (Es-2) | Potency (HeLa) | Potency (Hek293T) | Potency (JEG-3) | Potency (OV90) | Potency (PA-1)
